Experimental findings from PubChem BioAssay AID686954 (Sanford-Burnham Center for Chemical Genomics, 2013) are described below.

What is called inhibition is the change of the read-out against control, counted positive when it falls.

The campaign covered roughly 30,000 compounds. About 240 (0.8%) were called active.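 How the source made its calls: active means at 10 µM dose, at least 30% inhibition, measured as corrected fluorescence normalized to stimulator and neutral control wells; inactive means the rest.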 The entries come from a sample that favours actives as a whole.

The assay deals with Protein artemis (Homo sapiens) (UniProt Q96SD1). Description: Artemis endonuclease inhibitors, primary screen, biochemical, fluorescence intensity, FAM/BHQ-1 hairpin substrate (AID 686954). The following applies: recombinant Artemis, quenched FAM hairpin cleavage fluorescence; at 10 µM; active compounds read high.
Protein artemis (Homo sapiens), sequence (Q96SD1 whole entry, looked up): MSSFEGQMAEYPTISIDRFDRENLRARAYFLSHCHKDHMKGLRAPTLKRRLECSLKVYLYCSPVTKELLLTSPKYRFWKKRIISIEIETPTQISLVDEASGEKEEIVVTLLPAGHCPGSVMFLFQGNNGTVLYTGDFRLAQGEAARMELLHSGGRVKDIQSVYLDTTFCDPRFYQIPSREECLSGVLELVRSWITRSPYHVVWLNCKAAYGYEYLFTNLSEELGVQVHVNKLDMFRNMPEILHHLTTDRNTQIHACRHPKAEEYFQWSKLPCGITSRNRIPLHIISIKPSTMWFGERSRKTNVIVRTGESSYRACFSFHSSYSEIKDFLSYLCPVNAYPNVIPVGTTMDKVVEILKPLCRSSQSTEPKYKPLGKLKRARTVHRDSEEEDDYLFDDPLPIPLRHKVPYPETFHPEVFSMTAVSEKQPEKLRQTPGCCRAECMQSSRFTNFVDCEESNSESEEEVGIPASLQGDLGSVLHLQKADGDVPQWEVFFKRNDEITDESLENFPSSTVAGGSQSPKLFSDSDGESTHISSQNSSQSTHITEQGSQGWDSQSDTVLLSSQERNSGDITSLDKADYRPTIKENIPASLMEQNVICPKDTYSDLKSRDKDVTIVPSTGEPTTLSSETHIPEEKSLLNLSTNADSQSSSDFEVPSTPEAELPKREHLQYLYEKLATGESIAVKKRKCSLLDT
In the case of `CN1CCN(S(=O)(=O)c2ccc(N3CCN(S(=O)(=O)c4cccs4)CC3)nc2)CC1`, the inhibition was -9.36% (inactive). `COC(=O)C1=C(Nc2ccc(OC)cc2)C=C(C)C(C(=O)OC)C1c1ccc(C)cc1` (stereo unspecified): the inhibition was -2.07% (inactive). For `O=C(CSc1nnc(-c2ccco2)n1-c1ccccc1)NCCc1ccccc1`, the inhibition is 5.03% (inactive). Regarding `S=C(NCCC1=CCCCC1)Nc1ccccc1`, the inhibition was 3.85% (inactive).

Regarding `CCN1CCN(C(=O)/C=C\C(=O)O)CC1`, the inhibition is 0.01% (inactive). As for `O=C(Cn1cncn1)N/N=C/c1c2ccccc2cc2ccccc12`, the figure is -6.23% (inactive). Then `O=C(Nc1ccc2c(c1)CCC2)c1cccc(S(=O)(=O)N2CCN(c3ccc(F)cc3)CC2)c1`, with 2.72% (inactive). Regarding `CN1CCN(Cc2c(O)ccc3c2oc(=O)c2ccccc23)CC1`, the inhibition was -4.24% (inactive). As for `Fc1ccc(Br)cc1/C=N/n1cnnc1`, the figure is -9.95% (inactive); as for `COc1ccc(C(=O)Nc2ccccc2C(=O)N/N=C/c2ccc(O)c(OC)c2)cc1`, 3.38% (inactive); as for `COc1cccc(CNc2nc3nc4c(c(=O)n3[nH]2)CCC4)c1`, -6.09% (inactive). `O=C(O)C1CC=CCC1C(=O)Nc1ccccc1C(=O)N1CCN(c2ccccc2)CC1` (stereo unspecified): the inhibition was 11.9% (inactive). Then `COC(=O)C(C(=O)Nc1cccc(C)n1)C1CCCCCC1` (stereo unspecified), with -2.41% (inactive). As to `CCC(C)NC(=O)c1ccccc1NC(=O)c1ccccc1N(C)S(C)(=O)=O` (stereo unspecified), the inhibition was -0.77% (inactive). As for `COc1ccc(-c2c(C(C)=O)c(C)nc3sc4c(=O)n(-c5ccc(C)cc5)nnc4c23)cc1`, the figure is 11.3% (inactive); as for `CCOC(=O)c1nc(Nc2ccc(C(=O)OC)cc2)c2ccccc2n1`, -0.44% (inactive); as for `COc1ccc(-c2noc(-c3ccc(C)cc3)n2)cc1`, 0.23% (inactive). Then `COc1cc(C(=S)N2CCOCC2)cc(OC)c1OC(=O)c1cc([N+](=O)[O-])cc([N+](=O)[O-])c1`, with 5.88% (inactive); and `CCCC1(C(=O)OCC)NC(c2ccc(N(C)C)cc2)C2C(=O)N(c3ccc4c(c3)OCCO4)C(=O)C21` (stereo unspecified), with -2.24% (inactive); and `COc1ccc(-c2nn(-c3ccccc3)cc2C(=O)Nc2nccs2)cc1OC`, with 27.5% (inactive). As for `CC(=O)c1sc(NC(=O)c2cccc3ccccc23)nc1C`, the figure is 5.24% (inactive); as for `Cc1ccccc1OC(=O)Cn1c(C(F)(F)F)nc2ccccc21`, 1.38% (inactive). Regarding `COc1ccc(C2C(C(C)=O)=C(O)C(=O)N2c2nccs2)cc1` (stereo unspecified), the inhibition is -6.55% (inactive). Then `N#CCCn1cnc2ccccc21`, with 0.47% (inactive); and `O=C1CC(C(F)(F)C(F)(F)C(F)(F)C(F)(F)F)=Nc2ccccc2N1`, with -10.2% (inactive). Then `O=C(Nc1ccc(-n2ccnc2P(=O)(O)c2ccccc2)cc1)c1ccccc1Br`, with 4.42% (inactive); and `C[C@H](NC(=O)NCCc1ccccc1)C(=O)O`, with -9.76% (inactive). Then `CC(C)NC(=O)CSc1ccccc1C(=O)NCc1ccc2c(c1)OCO2`, with -4.49% (inactive); and `COc1cc(CNCc2cccs2)cc(Br)c1OC`, with -2.14% (inactive); and `CCOC(=O)C(=O)Nc1nc(-c2ccccc2)c(CC)s1`, with 2.06% (inactive).

As for `COc1cccc(/C=N\Nc2nncc(-c3ccccc3)n2)c1`, the inhibition is 2.99% (inactive). Then `O=C(c1ccccc1Oc1ccccc1)N1CCN(c2ccc(F)cc2)CC1`, with 10.1% (inactive). As for `CC1CN(c2nc(-c3ccccc3)nnc2-c2ccccc2)CC(C)O1` (stereo unspecified), the figure is 3.23% (inactive); as for `COc1ccc(CC(=O)Nc2nc3n(n2)C(c2ccccc2)CC(=O)N3)cc1OC` (stereo unspecified), -12.5% (inactive). Then `COC(=O)/C=C/C(=O)NCc1ccco1`, with 25.1% (inactive); and `O=C(/C=C/Nc1ccccc1OC(F)(F)F)C(F)(F)F`, with -11.1% (inactive). As to `CC(C)Oc1ccc(C(=O)NC(C)(C)CO)cc1`, the inhibition is 1.84% (inactive).

On to `O=C1Nc2ccc(Br)cc2/C1=N/N=C/C1=C(N2CCOCC2)C(=C\c2ccccc2)/CC1`, for which the inhibition was 30.1% (active). Then `CSc1nc(C)cc(SC(C(C)=O)C(=O)Nc2ccccc2)n1` (stereo unspecified), with -3.91% (inactive). On to `COc1ccccc1NC(=O)CSc1nnc(C)n1CC1CCCO1` (stereo unspecified), for which the inhibition is 2.59% (inactive). As to `Cc1ccc(NC(=O)Nc2ccc3oc(C)nc3c2)cc1`, the inhibition was 4.51% (inactive). Then `Cc1cccc(C(=O)N2CCCN(C(=O)c3cccc(C)c3)CC2)c1`, with 4.29% (inactive); and `COc1ccc(Cc2nnnn2CC(=O)O)cc1`, with 3.92% (inactive); and `Cc1cc(C)c2c(-n3cccc3)c(NC(=O)OCc3ccccc3)sc2n1`, with 0.14% (inactive). As for `Cc1c(C(=O)NCc2ccccc2)cnn1-c1ccccc1`, the figure is 0.06% (inactive). With `Cc1cccc(NC(=S)Nc2ccc(Br)cc2)c1`, the inhibition is -9.18% (inactive). Then `N=c1c2c3c(sc2nc2n1CCCCC2)CCCC3`, with -6.19% (inactive); and `CC(=O)NNc1cc(=O)c2c(=O)n(C)c(=O)n(C)c2[nH]1`, with 1.01% (inactive); and `COC(=O)c1sccc1-n1cccc1C(=O)C(=O)N1CCCCC1`, with -4.39% (inactive).

As for `O=C(Nc1nnc(SCc2ccccc2)s1)c1ccco1`, the inhibition is 12.4% (inactive). As for `CCOCC(=O)Nc1cc(OC)c(Cl)cc1OC`, the figure is -5.52% (inactive). Then `Cc1ccc(OCC(=O)N/N=C/c2ccncc2)cc1`, with -5.31% (inactive). Then `O=C(/C=N/O)Nc1ccccc1`, with 16.8% (inactive); and `CC(C)OC(=O)c1cc(NC(=O)C2C3CCC(O3)C2C(=O)O)cc(C(=O)OC(C)C)c1` (stereo unspecified), with -5.25% (inactive); and `Cc1ccc(NC(=S)NC2CCCC2)cc1`, with 1.01% (inactive). As to `Cc1ccc(Cn2c(C)nc3c(c2=O)c2nc4ccccc4nc2n3Cc2ccco2)cc1`, the inhibition is 40.3% (active).

In the case of `COCCn1c(C)cc(C(=O)CSc2ncnc3sc4c(c23)CCC4)c1C`, the inhibition is -1.83% (inactive). With `O=C(N/N=C\c1ccc(-c2ccc(Cl)c(Cl)c2)o1)C(=O)N1CCCC1`, the inhibition is 10.4% (inactive). Regarding `C/C(=N\NC(=O)c1ccccc1C)c1ccc(N2CCOCC2)cc1`, the inhibition was 0.87% (inactive). Turning to `O=C(CN(Cc1ccccc1)C(=O)c1ccc2c(c1)OCCO2)NCc1ccc2c(c1)OCO2`, the inhibition is -2.04% (inactive). On to `CC1CCN(CC(=O)c2c[nH]c3ccccc23)CC1`, for which the inhibition is -3.18% (inactive). As to `CCOC(=O)C(=CNc1cccc(C)n1)C(=O)OCC`, the inhibition was -3.58% (inactive).

As to `COC(=O)CSC1=C(C#N)C(c2ccccc2OC)C(C(=O)OC)C(=O)N1` (stereo unspecified), the inhibition was -3.1% (inactive). As to `CSC1=N/C(=C\C=C\c2cccs2)C(=O)S1`, the inhibition was 4.46% (inactive).

With `CCOC(=O)C1CCc2nc3ccccc3c(=O)n21` (stereo unspecified), the inhibition is -9.86% (inactive).

In the case of `Cc1nn2c3ccccc3nc2n(C)c1=O`, the inhibition is 0.11% (inactive).

As to `Cc1ccc(/C=N/NC(=O)C(NC(=O)c2ccccc2)c2n[nH]c(=O)c3ccccc23)cc1` (stereo unspecified), the inhibition was 10.5% (inactive). Turning to `CC(C)(O)C(=O)NN(C(=O)c1ccccc1)c1cccc(Br)c1`, the inhibition is -17.1% (inactive). Then `Cc1cc2c(cc1C)N(C(=O)CN1C(=O)c3ccccc3C1=O)C(C)(C)c1ssc(=S)c1-2`, with 2.13% (inactive).

As to `O=C(c1ccccc1)C(Cn1cncn1)C(Sc1ccccc1)c1ccccc1` (stereo unspecified), the inhibition was 7.82% (inactive). Take `Cc1ccccc1NC(=S)Nc1cccc([N+](=O)[O-])c1`: the inhibition was 2.56% (inactive). As for `Cc1ccc(-n2c(C)cc(/C=N/Nc3ccc([N+](=O)[O-])cn3)c2C)c(C)c1`, the figure is 14.4% (inactive); as for `CCOC(=O)c1cnc(-c2ccccc2)nc1Oc1ccc(C)cc1`, 7.75% (inactive); as for `COc1ccc(C(=O)Oc2cc(/C=N/NS(=O)(=O)c3ccc(C)cc3)ccc2OC)cc1`, 4.47% (inactive).

For `COc1ccc(OC)c(Nc2nc(-c3ccc(O)c(O)c3)cs2)c1`, the inhibition was 42.1% (active). As for `O=C(O)C1CCN1C1CCCCC1` (stereo unspecified), the figure is 0.02% (inactive).

With `CC1CCc2c(c3ccccc3[nH]c2=O)O1` (stereo unspecified), the inhibition was 13.8% (inactive). Then `CCCc1ccc(OCc2ccc(C(=O)N/N=C/c3cccc([N+](=O)[O-])c3)o2)c(OC)c1`, with -9.45% (inactive); and `CC(C)NC(=O)C(=O)NCCCOC(C)C`, with -3.28% (inactive). In the case of `Cc1nnc(SCc2nc3ccccc3nc2C)s1`, the inhibition is -10.2% (inactive). As for `O=C(COc1ccc(/C=N/NS(=O)(=O)c2ccccc2)cc1)NCCc1ccccc1`, the figure is 5.78% (inactive); as for `CCSc1nnc(NC(=O)Cc2ccccc2OC)s1`, 2.36% (inactive); as for `Cc1cccc(N2CCN(C(c3ccccc3)c3nnnn3CC3CCCO3)CC2)c1C` (stereo unspecified), 1.54% (inactive). Take `CCOC(=O)c1nc(N)sc1C(=O)OCC`: the inhibition was -6.13% (inactive). As for `CN(C)CCNC(=O)Nc1cccc(Cl)c1Cl`, the figure is -0.2% (inactive); as for `O=c1c2ccccc2nc2n1C(CSc1ccc(Cl)cc1)CN2` (stereo unspecified), 3.79% (inactive); as for `Cc1nnc(NC(=O)CCCOc2ccccc2)s1`, -2.98% (inactive).

For the compound `Cc1ccc(C(=O)Nc2c(C#N)c(C)c(C)n2Cc2ccccc2)cc1`, the inhibition is -5.83% (inactive). For the compound `O=C(NCC1CCCO1)c1ccc2ccccc2n1` (stereo unspecified), the inhibition is 1.24% (inactive). Then `O=c1c2ccccc2nc2n1C(CSCc1ccccc1)CS2` (stereo unspecified), with 2.82% (inactive); and `CCCn1c(C)cc(C(=O)COC(=O)c2c(C)nn(-c3ccccc3)c2C)c1C`, with 10.5% (inactive); and `O=C(COc1ccc2oc3c(c2c1)CCCC3)Nc1ccccn1`, with -4.41% (inactive). As for `CCCCOC(=O)Cn1c(=O)n(CC(=O)OCCCC)c2cc(C)ccc21`, the figure is 6.83% (inactive). As for `CCOc1ccc2nc(SC(CC)C(=O)Nc3cc(C)on3)sc2c1` (stereo unspecified), the figure is -0.74% (inactive). In the case of `Cn1c(=O)c2c(n(Cc3ccccc3)c1=O)NC(=O)C2CC(=O)N1CCc2ccccc2C1` (stereo unspecified), the inhibition is 6.23% (inactive). With `CCN1CCN(C(=O)C2(NC(=O)Nc3cccc(F)c3)CCCCC2)CC1`, the inhibition is -5.76% (inactive).
